For 25 molecules, outcome results are on record in PubChem BioAssay (NCATS).

Calls of active or inactive are those of the source. Calls follow the shape of the dose curve; as a rule, active = well fitted curve in the direction sought with a large enough effect; inconclusive = small, poorly fitted or top-dose-only effect, or another doubt; inactive = no such curve, though single readings can be large or run the other way.

Sequence of Guanine nucleotide-binding protein G(i) subunit alpha-1 (Homo sapiens) (P63096 whole entry, looked up): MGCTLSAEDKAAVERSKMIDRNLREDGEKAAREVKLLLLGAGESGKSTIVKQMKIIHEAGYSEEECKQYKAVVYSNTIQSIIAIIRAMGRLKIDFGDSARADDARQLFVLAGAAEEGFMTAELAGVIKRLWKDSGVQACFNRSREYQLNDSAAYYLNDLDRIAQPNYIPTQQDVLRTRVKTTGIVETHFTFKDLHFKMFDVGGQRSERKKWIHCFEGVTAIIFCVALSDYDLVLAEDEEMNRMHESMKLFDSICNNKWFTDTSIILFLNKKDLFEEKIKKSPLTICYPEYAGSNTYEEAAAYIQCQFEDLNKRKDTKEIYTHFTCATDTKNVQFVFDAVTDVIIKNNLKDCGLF

This assay deals with Guanine nucleotide-binding protein G(i) subunit alpha-1 (Homo sapiens) (UniProt P63096). The assay can be described thus: qHTS Assay for Inhibitors of RGS12 GoLoco Motif Activity (Green Fluorophore) (AID 879).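 Also: negative values mean loss of peptide binding seen as reduced polarization.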 The conditions noted are these: Galphai1/FITC-RGS12 GoLoco peptide, fluorescence polarization; series mostly up to 57.1 µM. The text has this:
Assay Overview: NIH Molecular Libraries Screening Centers Network [MLSCN] NIH Chemical Genomics Center [NCGC] MLSCN Grant: NS053754-01 Assay Provider: Siderovski, David P, University of North Carolina at Chapel Hill G-protein-coupled receptors (GPCRs) are major targets for drug discovery. The regulator of G-protein signaling (RGS)-protein family has important roles in GPCR signal transduction. RGS proteins contain a conserved RGS-box, which is often accompanied by other signaling regulatory elements. RGS proteins accelerate the deactivation of G proteins to reduce GPCR signaling; however, some also have an effector function and transmit signals. Combining GPCR agonists with RGS inhibitors should potentiate responses, and could markedly increase the agonist's regional specificity. The diversity of RGS proteins with highly localized and dynamically regulated distributions in brain makes them attractive targets for pharmacotherapy of central nervous system disorders. […] A complex of Gai1 and fluorescently labeled G-alpha-binding peptide (the "GoLoco motif") derived from RGS12 is incubated with library members. Inhibitors of the binding are detected by a decrease in the fluorescence polarization (FP) of the fluorophore. Protein was supplied by Prof. David Siderovski, University of North Carolina at Chapel Hill.
Assay Protocol: Reagents/Controls: Assay Buffer: 10 mM Tris-HCl, 150 mM NaCl, 0.1 mM GDP (prepared fresh), and 0.05% NP40 at pH 7.5. […] 10 nM FITC labeled peptide/50 nM protein in columns 1, 2, 5 - 48. Titration of unlabeled peptide control ([H][…][NH2], custom synthesized and HPLC-purified by Tufts University Core Facility) from 10 mM, then 1:2 dilution, 16-point in duplicate, pin-transferred to column 2, rows 1 to 32. Column 1 is neutral. FITC-labeled RGS12-GoLoco peptide was custom-synthesized and HPLC-purified by Michael Berne of Tufts University Assay Steps. Four uL of reagents were dispensed to 1536-well Greiner black solid-bottom plates. Compounds and controls (23 nL) were transferred via Kalypsys PinTool. The plates were incubated for 10 min at room temperature, and then read on ViewLux (Perkin-Elmer) High-throughput CCD imager using FITC polarization filter sets for the fluorescein-labeled decapeptide probe.During dispense, reagent bottles were kept submerged into 4 deg C water bath and all liquid lines were covered with aluminum foil to minimize probe and protein degradation. All screening operations were performed on a Kalypsys robotic system (Kalypsys, Inc., San Diego, CA) containing one RX-130 and two RX-90 anthropomorphic robotic arms.
A general note: In qHTS, concentration-response curves come from the screen itself.
With `OCCN1CCN(CCCN2c3ccccc3Sc3ccc(Cl)cc32)CC1`, the outcome was inactive.

`CC1=C(CC(=O)O)c2cc(F)ccc2/C1=C\c1ccc(S(C)(=O)=O)cc1`: the result was inactive.

In the case of `Cc1cc(N)c2ccccc2[n+]1CCCCCCCCCC[n+]1c(C)cc(N)c2ccccc21`, the result was inactive.

For `NC(=O)c1ncn([C@@H]2O[C@H](CO)[C@@H](O)[C@H]2O)n1`, the call was inactive.

For `Nc1cc(=O)[nH]c(N)n1`, the result was inactive.

As to `CN(C)CCC=C1c2ccccc2CCc2ccccc21`, the molecule was called inactive.

For `CNCCCC1c2ccccc2C=Cc2ccccc21`, the call was inactive.

As to `CN(C)CCCN1c2ccccc2Sc2ccc(Cl)cc21`, the molecule was called inactive.

Regarding `NC(N)=NCCC[C@H](N)C(=O)O`, the molecule was called inactive.

For `CCCn1cnc2c1c(=O)n(CCCCC(C)=O)c(=O)n2C`, the outcome was inactive.

`N=c1c[n+](N2CCOCC2)[n-]o1`: the molecule was called inactive.

As to `NC1CCN(c2cccc(Cl)n2)CC1`, the call was inactive.

For `CC(=O)OCC(=O)[C@@]1(O)CC[C@H]2[C@@H]3CCC4=CC(=O)CC[C@]4(C)[C@H]3C(=O)C[C@@]21C`, the outcome was inactive.

Turning to `COC(=O)C1=C(C)NC(C)=C(C(=O)OC)C1c1ccccc1[N+](=O)[O-]`, the result was inactive.

For `C#CCN(C)Cc1ccccc1`, the molecule was classed as inactive.

Consider `CC(C)NC[C@H](O)c1ccc(O)c(O)c1`, for which the call was inactive.

Regarding `CCN(CC)CCOC(=O)C1(C2CCCCC2)CCCCC1`, the result was inactive.

Turning to `CN(C)CCCN1c2ccccc2CCc2ccccc21`, the molecule was classed as inactive.

On to `C[C@]12CC[C@@H]3c4ccc(O)cc4CC[C@H]3[C@@H]1CCC2=O`, for which the molecule was classed as inactive.

In the case of `C=Cc1c(C)c2cc3[nH]c(cc4nc(cc5nc(cc1[nH]2)C(C)=C5CCC(=O)O)C(CCC(=O)O)=C4C)c(C)c3C=C`, the molecule was classed as inactive.

In the case of `CC(C)C(=O)c1c(C(C)C)nn2ccccc12`, the molecule was called inactive.

For the molecule `CCN(CC)CCNC(=O)c1cc(Cl)c(N)cc1OC`, the result was inactive.

For `OCc1cc(C(O)CNCCCCCCOCCCCc2ccccc2)ccc1O` (stereo not given), the molecule was called inactive.

For the molecule `COc1ccc(Cl)cc1C(=O)NCCc1ccc(S(=O)(=O)NC(=O)NC2CCCCC2)cc1`, the molecule was called inactive.

Take `CCCCCCCCCCCCCCCC(=O)NCCO`: the call was inactive.
